Experimental data as given in PubChem BioAssay AID1159580 (chemical genetic matrix, 2015).
Hit rate of the full screen: of about 5,500 compounds, about 2,000 (36%) were called active. Another 18% or so got no clear call; they are omitted. Cut-off read from the data, not from the text of the source: active = normalized growth mostly below about 0.91 (no sharp cut-off); inconclusive = no clear call, values can overlap the other calls; inactive = mostly above about 0.92. Some of the results follow.

Assay: chemical genetic growth profiling, strain panel (AID 1159580);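 note: tested at 20 µM; growth read once vehicle control cultures reached saturation at 30 °C; 1 = growth at the plate median or of vehicle wells; lower values mean less growth of the strain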
Conditions: S. cerevisiae deletion strains, growth OD
[1] = locus YAL013W, strain DEP1, stronger effect = lower value
[2] = locus YNL153C, strain GIM3, stronger effect = lower value
[3] = locus YPL055C, strain LGE1, stronger effect = lower value
[4] = locus YCL061C, strain MRC1, stronger effect = lower value
[5] = locus YHR030C, strain SLT2, stronger effect = lower value
[6] = locus YJL187C, strain SWE1, stronger effect = lower value
[7] = locus YHR079C, strain IRE1, stronger effect = lower value
[8] = locus YJL095W, strain BCK1, stronger effect = lower value
[9] = locus YJR066W, strain TOR1, stronger effect = lower value
[10] = locus YLR113W, strain HOG1, stronger effect = lower value
[11] = locus YNL183C, strain NPR1, stronger effect = lower value
[12] = locus YOR231W, strain MKK1, stronger effect = lower value
[13] = locus YPL256C, strain CLN2, stronger effect = lower value

Measured: normalized growth

N[C@@]1(C(=O)O)CC[C@@H](C(=O)O)C1
inactive: [1] 1.02 | locus YAL040C, strain CLN3, stronger effect = lower value 1.01 | locus YCL061C, strain MRC1 (second series), stronger effect = lower value 1 | locus YDR363W, strain ESC2, stronger effect = lower value 1.04 | locus YER002W, strain NOP16, stronger effect = lower value 1.01 | locus YGR229C, strain SMI1, stronger effect = lower value 1.03 | [2] 1 | locus YNL175C, strain NOP13, stronger effect = lower value 1.01 | locus YNL197C, strain WHI3, stronger effect = lower value 1.02 | locus YNL224C, strain SQS1, stronger effect = lower value 1.02 | locus YOR083W, strain WHI5 (second series), stronger effect = lower value 1.01 | [3] 1.02

N#C/C(=C\Nc1ccc2c(c1)OCCO2)S(=O)(=O)c1ccc(C(F)(F)F)cn1
inactive: [1] 0.985 | locus YBR229C, strain ROT2, stronger effect = lower value 1 | [4] 1.03 | locus YDL101C, strain DUN1, stronger effect = lower value 0.995 | locus YDL134C, strain PPH21, stronger effect = lower value 1 | locus YDR150W, strain NUM1, stronger effect = lower value 1.01 | locus YEL061C, strain CIN8, stronger effect = lower value 0.974 | locus YGR078C, strain PAC10, stronger effect = lower value 1.02 | locus YHR087W, strain rtc3, stronger effect = lower value 1.01 | locus YJR043C, strain POL32, stronger effect = lower value 1.02 | locus YJR075W, strain HOC1, stronger effect = lower value 1.02 | locus YKL190W, strain CNB1, stronger effect = lower value 0.98 | locus YLR039C, strain RIC1, stronger effect = lower value 1.02 | locus YLR058C, strain SHM2 (second series), stronger effect = lower value 1 | locus YLR262C, strain YPT6, stronger effect = lower value 1.01 | locus YML094W, strain GIM5, stronger effect = lower value 0.906 | locus YMR219W, strain ESC1, stronger effect = lower value 0.993 | locus YMR263W, strain SAP30, stronger effect = lower value 1.02 | [2] 1.02 | locus YNL322C, strain KRE1, stronger effect = lower value 0.996 | locus YNR030W, strain Alg12, stronger effect = lower value 0.978 | [3] 1.11 | locus YPL241C, strain CIN2, stronger effect = lower value 0.966 | locus YPR135W, strain CTF4, stronger effect = lower value 1.06
active: [5] 0.593 | [6] 0.733 | locus YLR085C, strain ARP6, stronger effect = lower value 0.742 | locus YNL298W, strain CLA4 (second series), stronger effect = lower value 0.835

O=C(O)c1cccc(O)c1O
inactive: locus YAL021C, strain ccr4, stronger effect = lower value 1.02 | locus YAL026C, strain drs2, stronger effect = lower value 1.02 | locus YAL030W, strain snc1, stronger effect = lower value 1.01 | locus YBL061C, strain skt5, stronger effect = lower value 1.03 | locus YBR009C, strain hhf1, stronger effect = lower value 1.02 | locus YBR023C, strain chs3, stronger effect = lower value 1.02 | locus YBR171W, strain sec66, stronger effect = lower value 1.03 | locus YBR231C, strain swc5, stronger effect = lower value 1.02 | locus YBR279W, strain paf1, stronger effect = lower value 1.02 | locus YCL011C, strain gbp2, stronger effect = lower value 1.02 | locus YCL016C, strain dcc1, stronger effect = lower value 1.01 | [4] 1.01 | locus YCL069W, strain vba3, stronger effect = lower value 1.02 | locus YCR088W, strain abp1, stronger effect = lower value 1.02 | locus YDL005C, strain med2, stronger effect = lower value 1.02 | locus YDL040C, strain nat1, stronger effect = lower value 1.02 | locus YDR001C, strain nth1, stronger effect = lower value 1.02 | locus YDR069C, strain doa4, stronger effect = lower value 1.02 | locus YDR137W, strain rgp1, stronger effect = lower value 1.02 | locus YDR159W, strain sac3, stronger effect = lower value 1.03 | locus YDR195W, strain ref2 0.997 | locus YDR297W, strain sur2, stronger effect = lower value 1.02 | locus YDR334W, strain swr1, stronger effect = lower value 1.02 | locus YDR335W, strain msn5, stronger effect = lower value 1.02 | locus YDR392W, strain spt3, stronger effect = lower value 1.04 | locus YEL003W, strain gim4, stronger effect = lower value 1.02 | locus YEL037C, strain rad23, stronger effect = lower value 1.02 | locus YEL061C, strain CIN8 (second series), stronger effect = lower value 1.02 | locus YER015W, strain faa2, stronger effect = lower value 1.03 | locus YER016W, strain bim1, stronger effect = lower value 1.01 | locus YER111C, strain swi4, stronger effect = lower value 1.03 | locus YER155C, strain BEM2 (second series), stronger effect = lower value 1.04 | locus YFR010W, strain ubp6, stronger effect = lower value 1.02 | locus YGL167C, strain pmr1, stronger effect = lower value 1.02 | locus YGL173C, strain kem1, stronger effect = lower value 1.03 | locus YGL227W, strain vid30, stronger effect = lower value 1.03 | locus YGL240W, strain doc1, stronger effect = lower value 1.02 | locus YGL253W, strain hxk2, stronger effect = lower value 1.02 | locus YHR013C, strain ard1, stronger effect = lower value 1.02 | locus YHR027C, strain rpn1, stronger effect = lower value 1.01 | [5] 1.06 | [7] 1.03 | locus YHR142W, strain chs7, stronger effect = lower value 1.01 | locus YJL092W, strain hpr5, stronger effect = lower value 1.02 | locus YJL095W, strain BCK1 (second series), stronger effect = lower value 1.01 | [8] 1.03 | locus YJL115W, strain asf1, stronger effect = lower value 1.03 | locus YJL129C, strain trk1, stronger effect = lower value 1.04 | locus YJL154C, strain vps35, stronger effect = lower value 1.02 | locus YJL164C, strain tpk1, stronger effect = lower value 1 | locus YJL166W, strain qcr8, stronger effect = lower value 1.02 | [6] 1.03 | [9] 0.99 | locus YKL160W, strain elf1, stronger effect = lower value 1.03 | locus YKR026C, strain gcn3, stronger effect = lower value 1.03 | locus YKR091W, strain srl3, stronger effect = lower value 1.02 | locus YLL001W, strain dnm1, stronger effect = lower value 1.02 | locus YLL026W, stronger effect = lower value 1.02 | locus YLL041C, strain sdh2, stronger effect = lower value 1.02 | locus YLR027C, strain aat2, stronger effect = lower value 1.01 | [10] 1.06 | locus YLR221C, strain rsa3, stronger effect = lower value 1.01 | locus YLR258W, strain gsy2, stronger effect = lower value 1.02 | locus YLR262C, strain YPT6 (second series), stronger effect = lower value 1.02 | locus YLR320W, strain mms22, stronger effect = lower value 1.03 | locus YLR342W, strain FKS1, stronger effect = lower value 1.03 | locus YLR357W, strain rsc2, stronger effect = lower value 1.01 | locus YLR370C, strain arc18, stronger effect = lower value 1.01 | locus YLR384C, strain iki3, stronger effect = lower value 1.02 | locus YML120C, strain ndi1, stronger effect = lower value 1.01 | locus YMR058W, strain fet3, stronger effect = lower value 1.02 | locus YMR125W, strain sto1, stronger effect = lower value 1.04 | locus YMR129W, stronger effect = lower value 1.03 | locus YMR205C, strain PFK2, stronger effect = lower value 1.03 | locus YMR231W, strain pep5, stronger effect = lower value 1.02 | locus YNL071W, strain lat1, stronger effect = lower value 1.01 | [11] 0.987 | locus YNL209W, strain ssb2, stronger effect = lower value 1.02 | locus YNL248C, strain rpa49, stronger effect = lower value 1.01 | locus YNL322C, strain KRE1 (second series), stronger effect = lower value 1.02 | locus YNR049C, strain mso1, stronger effect = lower value 1.02 | locus YOR001W, strain rrp6, stronger effect = lower value 1.03 | locus YOR070C, strain gyp1, stronger effect = lower value 1.02 | locus YOR080W, strain dia2, stronger effect = lower value 1.02 | locus YOR083W, strain WHI5, stronger effect = lower value 1.03 | locus YOR106W, strain vam3, stronger effect = lower value 1.02 | [12] 1.05 | locus YOR265W, strain rbl2, stronger effect = lower value 1.01 | locus YOR270C, strain vph1, stronger effect = lower value 1.05 | locus YOR290C, strain snf2, stronger effect = lower value 1.03 | locus YPL051W, strain arl3, stronger effect = lower value 1.02 | locus YPL078C, strain atp4, stronger effect = lower value 1.03 | locus YPL106C, strain sse1, stronger effect = lower value 1.02 | locus YPL240C, strain hsp82, stronger effect = lower value 1.03 | [13] 1.05

O=C(O)c1cccc2cccc(C(=O)O)c12
active: locus YAR019C, strain CDC15, stronger effect = lower value 0.085 | locus YBL105C, strain PKC1, stronger effect = lower value 0.0837 | locus YBR135W, strain CKS1, stronger effect = lower value 0.0904 | locus YBR136W, strain MEC1, stronger effect = lower value 0.0904 | locus YBR160W, strain CDC28, stronger effect = lower value 0.086 | locus YDL017W, strain CDC7, stronger effect = lower value 0.0824 | locus YDL028C, strain MPS1, stronger effect = lower value 0.0878 | locus YDL108W, strain KIN28, stronger effect = lower value 0.0876 | locus YDL214C, strain PRR2, stronger effect = lower value 0.0872 | locus YDR052C, strain DBF4, stronger effect = lower value 0.0886 | locus YDR054C, strain cdc34, stronger effect = lower value 0.0879 | locus YDR477W, strain SNF1, stronger effect = lower value 0.0946 | locus YER123W, strain YCK3, stronger effect = lower value 0.0991 | locus YER133W, strain GLC7, stronger effect = lower value 0.0939 | locus YFL009W, strain cdc4, stronger effect = lower value 0.0889 | locus YFL029C, strain CAK1, stronger effect = lower value 0.0833 | locus YFR003C, strain YPI1, stronger effect = lower value 0.0828 | locus YFR019W, strain FAB1, stronger effect = lower value 0.0952 | locus YGR040W, strain KSS1, stronger effect = lower value 0.11 | locus YGR052W, strain FMP48, stronger effect = lower value 0.113 | locus YGR092W, strain DBF2, stronger effect = lower value 0.107 | [5] 0.123 | [7] 0.109 | locus YHR082C, strain KSP1, stronger effect = lower value 0.135 | locus YHR205W, strain SCH9, stronger effect = lower value 0.0046 | locus YIL147C, strain SLN1, stronger effect = lower value 0.0851 | [8] 0.118 | locus YJL128C, strain PBS2, stronger effect = lower value 0.0989 | locus YJL157C, strain FAR1, stronger effect = lower value 0.0897 | locus YJR016C, strain ILV3, stronger effect = lower value 0.0848 | locus YJR066W, strain TOR1 (second series), stronger effect = lower value 0.101 | [9] 0.145 | locus YKL048C, strain ELM1, stronger effect = lower value 0.12 | locus YKL067W, strain YNK1, stronger effect = lower value 0.0918 | locus YKL101W, strain HSL1, stronger effect = lower value 0.114 | locus YKL193C, strain SDS22, stronger effect = lower value 0.0868 | locus YKL203C, strain TOR2, stronger effect = lower value 0.108 | [10] 0.184 | locus YLR133W, strain CKI1, stronger effect = lower value 0.0857 | locus YLR403W, strain SFP1, stronger effect = lower value 0.00123 | locus YML070W, strain DAK1, stronger effect = lower value 0.117 | locus YMR001C, strain CDC5, stronger effect = lower value 0.0843 | locus YMR205C, strain PFK2 (second series), stronger effect = lower value 0.0905 | locus YMR277W, strain FCP1, stronger effect = lower value 0.0893 | locus YNL006W, strain LST8, stronger effect = lower value 0.077 | locus YNL020C, strain ARK1, stronger effect = lower value 0.0896 | locus YNL161W, strain CBK1, stronger effect = lower value 0.0944 | [11] 0.112 | locus YNL207W, strain RIO2, stronger effect = lower value 0.0871 | locus YNL222W, strain SSU72, stronger effect = lower value 0.089 | locus YNL307C, strain MCK1 (second series), stronger effect = lower value 0.103 | locus YOL078W, strain AVO1, stronger effect = lower value 0.0865 | locus YOL136C, strain PFK27, stronger effect = lower value 0.0961 | locus YOR061W, strain CKA2, stronger effect = lower value 0.0989 | locus YOR119C, strain RIO1, stronger effect = lower value 0.104 | [12] 0.115 | locus YOR329C, strain SCD5, stronger effect = lower value 0.082 | locus YPL031C, strain PHO85, stronger effect = lower value 0.102 | locus YPL153C, strain RAD53, stronger effect = lower value 0.101 | locus YPL204W, strain HRR25, stronger effect = lower value 0.0938 | locus YPL209C, strain IPL1, stronger effect = lower value 0.0815 | [13] 0.162 | locus YPR025C, strain CCL1, stronger effect = lower value 0.0896 | locus YPR106W, strain ISR1, stronger effect = lower value 0.281 | strain NNK1, stronger effect = lower value 0.0867 | strain TSCII, stronger effect = lower value 0.0877
